{"source": "PubChem BioAssay (EPA / NIEHS)", "key": {"[1]": {"experiment": "ATG_M_06_XSP2: Attagene TRANS-FACTORIAL Multi-Species (XSP2) HepG2 Assay for M06 Transcription Factor (Internal Marker) (AID 2283811);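 note: hits are increases in signal above the DMSO baseline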", "summary_of_the_method": "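HepG2 cells transiently transfected with GAL4-UAS multiple reporter units, medium containing 3 nM 6-alpha-fluorotestosterone and 1.5 nM norgestrel; reporter mRNA measured 24 hours post-dosing by RT-PCR and capillary electrophoresis. Internal background marker, gain of signal vs DMSO.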"}, "[2]": {"test_system": "turtle Estrogen Receptor (ERa), gene 101933533", "experiment": "ATG_trERa_XSP2: Attagene TRANS-FACTORIAL Multi-Species (XSP2) HepG2 Assay for turtle Estrogen Receptor (ERa) (AID 2283812);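 note: actives raise reporter signal above DMSO so AC50 reflects agonist activity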", "summary_of_the_method": "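HepG2 cells transiently transfected with GAL4-UAS reporter units expressing turtle ERa-Gal4 chimera. Reporter mRNA measured after 24 h dosing by RT-PCR, fluorescent labelling and capillary electrophoresis; gain of signal fitted versus DMSO.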"}, "[3]": {"target": "Estrogen receptor beta (Homo sapiens) (UniProt Q92731)", "sequence (Q92731 whole entry, looked up, the tested form may be a part)": "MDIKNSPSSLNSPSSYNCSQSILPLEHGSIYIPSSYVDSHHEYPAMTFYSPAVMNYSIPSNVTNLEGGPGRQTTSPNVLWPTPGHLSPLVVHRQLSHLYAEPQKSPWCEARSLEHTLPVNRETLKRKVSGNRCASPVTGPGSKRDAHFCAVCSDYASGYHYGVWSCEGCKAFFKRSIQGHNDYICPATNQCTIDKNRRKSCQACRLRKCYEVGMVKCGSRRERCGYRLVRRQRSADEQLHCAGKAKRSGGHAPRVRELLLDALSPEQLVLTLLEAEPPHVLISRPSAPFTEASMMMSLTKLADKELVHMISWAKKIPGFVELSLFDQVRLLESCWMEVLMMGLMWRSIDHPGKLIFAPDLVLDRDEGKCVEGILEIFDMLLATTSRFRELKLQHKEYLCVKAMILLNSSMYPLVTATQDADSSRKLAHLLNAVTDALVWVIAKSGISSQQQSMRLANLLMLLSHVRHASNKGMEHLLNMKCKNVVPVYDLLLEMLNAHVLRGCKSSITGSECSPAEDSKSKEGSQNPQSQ", "experiment": "ATG_hERb_XSP2: Attagene TRANS-FACTORIAL Multi-Species (XSP2) HepG2 Assay for human Estrogen Receptor (ERb) (AID 2283813);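 note: actives raise reporter mRNA above DMSO so AC50 reflects agonist induction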", "summary_of_the_method": "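HepG2 cells transiently transfected with GAL4-UAS reporter units and chimeric human ERb-Gal4, 24 h exposure. Reporter mRNA quantified by RT-PCR with FAM labelling, HpaI digestion and capillary electrophoresis; gain of signal versus DMSO.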"}, "[4]": {"target": "GAL4 Transcription Factor (Internal Marker), GAL4 (gene 855828) (UniProt P04386)", "sequence (P04386 whole entry, looked up, the tested form may be a part)": "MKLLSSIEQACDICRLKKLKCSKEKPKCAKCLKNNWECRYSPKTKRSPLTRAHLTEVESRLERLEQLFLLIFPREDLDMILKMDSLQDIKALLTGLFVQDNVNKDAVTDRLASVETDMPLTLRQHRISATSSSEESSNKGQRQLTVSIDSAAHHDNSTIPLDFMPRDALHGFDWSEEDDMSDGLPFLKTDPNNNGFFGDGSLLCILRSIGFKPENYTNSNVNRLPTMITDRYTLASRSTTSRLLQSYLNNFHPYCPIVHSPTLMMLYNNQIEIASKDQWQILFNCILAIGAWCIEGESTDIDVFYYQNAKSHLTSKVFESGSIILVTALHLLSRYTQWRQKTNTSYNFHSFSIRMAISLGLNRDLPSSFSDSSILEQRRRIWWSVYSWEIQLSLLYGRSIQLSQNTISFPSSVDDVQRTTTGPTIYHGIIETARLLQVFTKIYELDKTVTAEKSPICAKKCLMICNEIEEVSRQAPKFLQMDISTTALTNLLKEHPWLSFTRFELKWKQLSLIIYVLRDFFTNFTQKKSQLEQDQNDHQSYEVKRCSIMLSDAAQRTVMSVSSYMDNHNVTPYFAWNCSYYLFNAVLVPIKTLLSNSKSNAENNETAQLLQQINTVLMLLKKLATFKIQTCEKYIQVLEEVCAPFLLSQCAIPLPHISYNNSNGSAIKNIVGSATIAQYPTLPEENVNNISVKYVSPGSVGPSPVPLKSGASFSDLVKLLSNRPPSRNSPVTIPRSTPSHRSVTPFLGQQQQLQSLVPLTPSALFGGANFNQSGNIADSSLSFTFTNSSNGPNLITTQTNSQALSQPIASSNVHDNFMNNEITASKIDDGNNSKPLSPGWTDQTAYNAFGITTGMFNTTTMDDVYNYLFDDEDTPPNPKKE", "experiment": "ATG_GAL4_XSP2: Attagene TRANS-FACTORIAL Multi-Species (XSP2) HepG2 Assay for GAL4 Transcription Factor (Internal Marker) (AID 2283814)", "summary_of_the_method": "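HepG2 cells transiently transfected with GAL4-UAS reporter units, stimulated with 3 nM 6-alpha-fluorotestosterone plus 1.5 nM norgestrel, dosed 24 h. Reporter mRNA by RT-PCR/capillary electrophoresis; gain-of-signal fit versus DMSO, background control.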"}, "[5]": {"target": "Nuclear receptor subfamily 1 group I member 2 (Mus musculus) (UniProt O54915)", "sequence (O54915 whole entry, looked up, the tested form may be a part)": "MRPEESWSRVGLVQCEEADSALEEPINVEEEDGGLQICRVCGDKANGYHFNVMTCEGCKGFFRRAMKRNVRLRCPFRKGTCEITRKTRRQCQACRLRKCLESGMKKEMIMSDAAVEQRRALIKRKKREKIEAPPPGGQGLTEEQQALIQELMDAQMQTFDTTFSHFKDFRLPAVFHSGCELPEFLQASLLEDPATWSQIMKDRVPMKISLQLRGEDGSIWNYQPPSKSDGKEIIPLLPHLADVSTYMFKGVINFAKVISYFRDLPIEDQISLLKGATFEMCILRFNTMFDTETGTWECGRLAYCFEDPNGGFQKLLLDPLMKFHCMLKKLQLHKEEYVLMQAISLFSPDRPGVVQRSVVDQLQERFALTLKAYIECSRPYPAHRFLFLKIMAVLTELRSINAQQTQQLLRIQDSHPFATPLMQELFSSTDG", "experiment": "ATG_mPXR_XSP1: Attagene TRANS-FACTORIAL Multi-Species (XSP1) HepG2 Assay for mouse Pregnane X Receptor (PXR) (AID 2283803)", "summary_of_the_method": "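Transiently transfected HepG2 cells expressing a receptor-Gal4 chimera drive a GAL4-UAS reporter; 3 nM 6-alpha-fluorotestosterone included. Reporter mRNA read 24 h post-dose by RT-PCR and capillary electrophoresis; gain of signal relative to DMSO.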"}, "[6]": {"test_system": "turtle Thyroid Hormone Receptor, alpha (TRa), gene 101949057", "experiment": "ATG_trTRa_XSP1: Attagene TRANS-FACTORIAL Multi-Species (XSP1) HepG2 Assay for turtle Thyroid Hormone Receptor, alpha (TRa) (AID 2283806)", "summary_of_the_method": "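HepG2 cells transiently transfected with GAL4-UAS reporter units and chimeric receptor-Gal4 constructs, with 3 nM 6-alpha-fluorotestosterone present. Reporter mRNA was quantified 24 h after dosing by RT-PCR, 6-FAM labelling and capillary electrophoresis; gain of signal versus DMSO.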"}, "[7]": {"target": "zebrafish Thyroid Hormone Receptor alpha (TRa), thraa (gene 30670) (UniProt Q98867)", "sequence (Q98867 whole entry, looked up, the tested form may be a part)": "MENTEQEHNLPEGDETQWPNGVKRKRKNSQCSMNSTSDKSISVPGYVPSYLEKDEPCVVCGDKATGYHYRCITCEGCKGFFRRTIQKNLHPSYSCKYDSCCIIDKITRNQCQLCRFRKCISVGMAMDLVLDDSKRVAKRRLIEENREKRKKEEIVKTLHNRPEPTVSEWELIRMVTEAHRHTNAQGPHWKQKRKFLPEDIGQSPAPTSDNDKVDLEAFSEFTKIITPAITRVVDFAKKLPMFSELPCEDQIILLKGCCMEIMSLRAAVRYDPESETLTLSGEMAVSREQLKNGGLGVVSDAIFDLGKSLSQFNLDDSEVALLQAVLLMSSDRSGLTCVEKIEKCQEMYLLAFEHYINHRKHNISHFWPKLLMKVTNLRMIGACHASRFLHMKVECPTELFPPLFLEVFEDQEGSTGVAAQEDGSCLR", "experiment": "ATG_zfTRa_XSP1: Attagene TRANS-FACTORIAL Multi-Species (XSP1) HepG2 Assay for zebrafish Thyroid Hormone Receptor alpha (TRa) (AID 2283807)", "summary_of_the_method": "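HepG2 cells transiently transfected with GAL4-UAS reporter units including a zebrafish TRa–Gal4 chimera, dosed 24 h with 3 nM 6-alpha-fluorotestosterone present. Reporter mRNA quantified by RT-PCR and capillary electrophoresis; gain versus DMSO.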"}, "[8]": {"target": "zebrafish Thyroid Hormone Receptor beta (TRb), thrb (gene 30607) (UniProt Q9PVE4)", "sequence (Q9PVE4 whole entry, looked up, the tested form may be a part)": "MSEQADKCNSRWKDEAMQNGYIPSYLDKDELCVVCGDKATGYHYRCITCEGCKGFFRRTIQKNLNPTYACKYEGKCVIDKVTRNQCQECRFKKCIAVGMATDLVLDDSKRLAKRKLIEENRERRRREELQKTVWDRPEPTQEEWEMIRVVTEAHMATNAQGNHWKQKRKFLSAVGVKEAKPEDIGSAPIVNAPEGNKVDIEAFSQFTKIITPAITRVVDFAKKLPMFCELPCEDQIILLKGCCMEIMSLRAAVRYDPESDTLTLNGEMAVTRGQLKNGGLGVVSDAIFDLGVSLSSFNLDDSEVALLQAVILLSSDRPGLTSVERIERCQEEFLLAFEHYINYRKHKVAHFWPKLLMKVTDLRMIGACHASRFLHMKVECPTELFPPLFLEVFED", "experiment": "ATG_zfTRb_XSP1: Attagene TRANS-FACTORIAL Multi-Species (XSP1) HepG2 Assay for zebrafish Thyroid Hormone Receptor beta (TRb) (AID 2283809)", "summary_of_the_method": "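HepG2 cells transiently transfected with multiplexed GAL4-UAS reporter units expressing chimeric zebrafish TRb–Gal4. Dosed 24 h with 3 nM 6-alpha-fluorotestosterone present; reporter mRNA measured by RT-PCR, HpaI digestion and capillary electrophoresis; gain of signal versus DMSO.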"}, "[9]": {"target": "human Thyroid hormone Receptor beta (TRb), THRB (gene 7068) (UniProt P10828)", "sequence (P10828 whole entry, looked up, the tested form may be a part)": "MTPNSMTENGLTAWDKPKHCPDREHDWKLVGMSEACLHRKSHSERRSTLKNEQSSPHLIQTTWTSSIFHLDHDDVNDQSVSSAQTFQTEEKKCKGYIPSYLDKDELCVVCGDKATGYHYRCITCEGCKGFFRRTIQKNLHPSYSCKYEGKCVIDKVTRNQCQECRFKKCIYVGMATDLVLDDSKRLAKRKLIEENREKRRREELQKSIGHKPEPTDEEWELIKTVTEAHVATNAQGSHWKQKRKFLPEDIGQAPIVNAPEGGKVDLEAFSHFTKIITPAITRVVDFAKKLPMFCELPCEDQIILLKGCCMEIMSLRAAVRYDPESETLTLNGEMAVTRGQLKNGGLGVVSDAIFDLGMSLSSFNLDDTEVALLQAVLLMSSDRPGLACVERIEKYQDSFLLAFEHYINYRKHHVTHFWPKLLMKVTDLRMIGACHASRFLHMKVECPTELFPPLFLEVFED", "experiment": "ATG_hTRb_XSP1: Attagene TRANS-FACTORIAL Multi-Species (XSP1) HepG2 Assay for human Thyroid hormone Receptor beta (TRb) (AID 2283808)", "summary_of_the_method": "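HepG2 cells transiently transfected with reporter units driving GAL4-UAS reporters for chimeric NR-Gal4 proteins; 24 h chemical exposure with 3 nM 6-alpha-fluorotestosterone present. Reporter mRNA quantified by RT-PCR and capillary electrophoresis, gain of signal versus DMSO.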"}, "[10]": {"experiment": "ATG_XTT_Cytotoxicity_XSP1: Cytotoxicity Assessment in the Attagene TRANS-FACTORIAL Multi-Species (XSP1) HepG2 Assay (AID 2283810)", "summary_of_the_method": "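XTT viability readout taken at 24 hours post-dosing in HepG2 liver cells co-treated with 3 nM 6-alpha-fluorotestosterone. Signal loss relative to DMSO controls reflects cytotoxicity.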"}}, "note": "“And” between values parts separate entries of the source, which are not always exact repeats. Identical values can stand only once. Inconclusive results are not listed. The source made the active and inactive calls. Rule for the calls: active = hit-call score of the fitted dose curve at least 0.9, where 1 is the maximum; inconclusive = response in the unintended direction; inactive = score below 0.9."}
{"smiles": "CCC(CC)Nc1c([N+](=O)[O-])cc(C)c(C)c1[N+](=O)[O-]", "values": [{"measurement": "outcome", "setting": "[1]", "result": "inactive"}, {"measurement": "AC50", "setting": "[2]", "result": "2.52 µM (active) and 1.7 µM (active)"}, {"measurement": "outcome", "setting": "[3]", "result": "inactive"}]}
{"smiles": "COc1ccc(C(=CC(=O)N2CCOCC2)c2ccc(Cl)cc2)cc1OC", "values": [{"measurement": "outcome", "setting": "[1]", "result": "inactive"}, {"measurement": "outcome", "setting": "[2]", "result": "inactive"}, {"measurement": "outcome", "setting": "[3]", "result": "inactive"}, {"measurement": "outcome", "setting": "[4]", "result": "inactive"}]}
{"smiles": "CCOP(=S)(OCC)Oc1ccc2c(C)c(Cl)c(=O)oc2c1", "values": [{"measurement": "AC50", "setting": "[5]", "result": "214 nM (active)"}, {"measurement": "outcome", "setting": "[6]", "result": "inactive"}, {"measurement": "outcome", "setting": "[7]", "result": "inactive"}, {"measurement": "outcome", "setting": "[8]", "result": "inactive"}, {"measurement": "outcome", "setting": "[1]", "result": "inactive"}, {"measurement": "outcome", "setting": "[2]", "result": "inactive"}, {"measurement": "outcome", "setting": "[3]", "result": "inactive"}, {"measurement": "outcome", "setting": "[4]", "result": "inactive"}]}
{"smiles": "CCC(=O)Nc1ccc(Cl)c(Cl)c1", "values": [{"measurement": "outcome", "setting": "[1]", "result": "inactive"}, {"measurement": "outcome", "setting": "[2]", "result": "inactive"}]}
{"smiles": "C#CC(C)(C)NC(=O)c1cc(Cl)cc(Cl)c1", "values": [{"measurement": "AC50", "setting": "[5]", "result": "13300 nM (active)"}, {"measurement": "outcome", "setting": "[6]", "result": "inactive"}, {"measurement": "outcome", "setting": "[7]", "result": "inactive"}, {"measurement": "outcome", "setting": "[9]", "result": "inactive"}, {"measurement": "outcome", "setting": "[8]", "result": "inactive"}, {"measurement": "outcome", "setting": "[1]", "result": "inactive"}, {"measurement": "outcome", "setting": "[2]", "result": "inactive"}, {"measurement": "outcome", "setting": "[4]", "result": "inactive"}]}
{"smiles": "CCOP(=O)(NC(C)C)Oc1ccc(SC)c(C)c1", "note": "(stereo unspecified)", "values": [{"measurement": "outcome", "setting": "[1]", "result": "inactive"}, {"measurement": "AC50", "setting": "[2]", "result": "100 µM (active) and 52.6 µM (active)"}, {"measurement": "outcome", "setting": "[3]", "result": "inactive"}, {"measurement": "outcome", "setting": "[4]", "result": "inactive"}]}
{"smiles": "Nc1c(Cl)cc([N+](=O)[O-])cc1Cl", "values": [{"measurement": "outcome", "setting": "[2]", "result": "inactive"}, {"measurement": "outcome", "setting": "[3]", "result": "inactive"}, {"measurement": "outcome", "setting": "[4]", "result": "inactive"}]}
{"smiles": "CCc1cccc(C)c1N(C(=O)CCl)C(C)COC", "note": "(stereo unspecified)", "values": [{"measurement": "AC50", "setting": "[5]", "result": "3280 nM (active)"}, {"measurement": "outcome", "setting": "[6]", "result": "inactive"}, {"measurement": "outcome", "setting": "[7]", "result": "inactive"}, {"measurement": "outcome", "setting": "[8]", "result": "inactive"}, {"measurement": "outcome", "setting": "[10]", "result": "inactive"}, {"measurement": "outcome", "setting": "[1]", "result": "inactive"}, {"measurement": "outcome", "setting": "[2]", "result": "inactive"}, {"measurement": "outcome", "setting": "[3]", "result": "inactive"}, {"measurement": "outcome", "setting": "[4]", "result": "inactive"}]}
{"smiles": "C#CCC1=C(C)C(OC(=O)C2C(C=C(C)C)C2(C)C)CC1=O", "note": "(stereo unspecified)", "values": [{"measurement": "AC50", "setting": "[5]", "result": "320 nM (active)"}, {"measurement": "outcome", "setting": "[7]", "result": "inactive"}, {"measurement": "outcome", "setting": "[9]", "result": "inactive"}, {"measurement": "outcome", "setting": "[8]", "result": "inactive"}, {"measurement": "outcome", "setting": "[10]", "result": "inactive"}, {"measurement": "outcome", "setting": "[1]", "result": "inactive"}, {"measurement": "outcome", "setting": "[3]", "result": "inactive"}]}
{"smiles": "CCCOCC(=Nc1ccc(Cl)cc1C(F)(F)F)n1ccnc1", "values": [{"measurement": "AC50", "setting": "[5]", "result": "201 nM (active)"}, {"measurement": "outcome", "setting": "[6]", "result": "inactive"}, {"measurement": "outcome", "setting": "[7]", "result": "inactive"}, {"measurement": "outcome", "setting": "[9]", "result": "inactive"}, {"measurement": "outcome", "setting": "[8]", "result": "inactive"}, {"measurement": "AC50", "setting": "[10]", "result": "100000 nM (active)"}, {"measurement": "outcome", "setting": "[1]", "result": "inactive"}, {"measurement": "outcome", "setting": "[3]", "result": "inactive"}]}
